Bioassay records as filed in PubChem BioAssay.
HP1b chromo inh: blocks HP1-beta chromodomain binding to methylated histone tails | 390,000 compounds, 0.56% hits | AID 540317 | Potency, µM (top dose mostly 114 µM), most hits filed as inhibitors | P83916 | AlphaScreen HP1-beta / biotin-H3K9me3 peptide binding; further: nearly all actives have a fitted effect of over 70% in size
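AlphaScreen: HP1-beta (50 nM) preformed 30 min with biotin-H3(1-18)K9me3 peptide (50 nM) in PBS pH 7.4, 0.01% Tween-20. Compound added for 30 min at RT, then streptavidin donor/nickel chelate acceptor beads (10 ug/mL) for 30 min.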
BAZ2B inh: blocks human BAZ2B; Potency, µM (series often up to 114 µM), hits mostly inhibitors; 360,000 compounds, 4.4% hits; Q9UIF8; AlphaScreen BAZ2B-H3K14Ac peptide displacement; further: nearly all actives have a fitted effect of over 60% in size
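In this displacement format the biotinylated H3(5-23) peptide acetylated at Lys14 serves as ligand at 50 nM, with BAZ2B at 50 nM in PBS pH 7.4 containing 0.01% Tween-20. Donor and acceptor beads are 10 ug/mL final.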
PLK1 PBD block: inhibitors of human PLK1 polo-box domain binding. Plk1 PBD binding of FITC phosphopeptide, fluorescence polarization. 360,000 compounds, 2.8% hits. Potency, µM, hits mostly inhibitors. P53350; further: series mostly up to about 57 µM; nearly all actives have a fitted effect of over 65% in size
G9a block: blocks human histone lysine methyltransferase G9a; Potency, µM (highest dose often 102 µM), actives largely listed as inhibitors; Q96KQ7; 350,000 compounds, 8.8% hits; G9a H3K9 monomethylation, AlphaScreen, 2 h; further: nearly all actives have a fitted effect of over 75% in size
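G9a (20 nM) preincubated 15 min RT with compounds, then 500 nM biotinylated H3K9 peptide and 20 uM SAM added; 2 h RT reaction. Monomethyl-H3K9 product detected by AlphaScreen with anti-H3K9me1 antibody, streptavidin donor and anti-rabbit IgG acceptor beads.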
JMJD2A Tudor: inhibitors of human JMJD2A Tudor domain; O75164; AlphaScreen JMJD2A-Tudor / H3K4me3 peptide binding; Potency, µM (doses to about 114 µM), most hits filed as inhibitors; 390,000 compounds, 4.4% hits; further: nearly all actives have a fitted effect of over 50% in size
Sfp PPTase inh: inhibitors of Bacillus subtilis Sfp phosphopantetheinyl transferase. AID 1490. Potency, µM, hits mostly inhibitors. Biochemical Sfp PPTase activity, qHTS. Q9F4F7. 310,000 compounds, 3.5% hits;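 further: the enzyme is Sfp with the accession as filed and its product quenches rhodamine fluorescence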
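Fluorescence-quenching assay with 15 nM Sfp, 5 uM rhodamine-CoA and 12.5 uM BHQ-2-labelled ybbR peptide in pH 7.6 Hepes/MgCl2 buffer. Enzyme was pre-incubated with compound for 15 min at room temperature. Rate was taken from the 30-min fluorescence change (525/598 nm).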
Large screens that a line does not name were inactive. An excerpt weighted towards active compounds, which were near 12% of everything screened. The call rests on the fitted dose curve; in most records, active means well fitted curve in the direction sought with a large enough effect; inconclusive means small, poorly fitted or top-dose-only effect, or another doubt; inactive means no such curve, though single readings can be large; an effect the other way counts as inactive or inconclusive.

COc1ccc2nc(SCC(=O)NC(C)(C)C)[nH]c2c1	none
Cc1ccc(C)c(NC(=O)CSc2nc3ccc(N4C(=O)c5ccccc5C4=O)cc3s2)c1	PLK1 PBD block inconclusive, G9a block 11µM
COc1ccc(C2Nc3cccc4cccc(c34)N2)cc1Br	HP1b chromo inh inconclusive, BAZ2B inh 44.7µM, G9a block 35.5µM, JMJD2A Tudor 39.8µM
Cc1ccc(OCCN2CCNCC2)c([N+](=O)[O-])c1	BAZ2B inh 56µM, PLK1 PBD block inconclusive, G9a block 8.9µM, JMJD2A Tudor 40µM
O=C(NC(Cc1ccccc1)C(=O)O)/C(=C/c1cccc([N+](=O)[O-])c1)NC(=O)c1ccco1 (stereo not given)	none
COc1ccc(CNC(=O)c2ccc3nc(CCc4ccccc4)oc3c2)c(OC)c1	none (no result: PLK1 PBD block, Sfp PPTase inh)
Cc1ccc(NS(=O)(=O)c2cc(C(=O)N(C)C3CCN(C)CC3)ccc2Cl)cc1Cl	none (no result: BAZ2B inh, G9a block, Sfp PPTase inh)
O=C1c2cccc3cccc(c23)C(=O)N1c1ccc2ncccc2c1	BAZ2B inh inconclusive, G9a block 25µM, JMJD2A Tudor 79µM, Sfp PPTase inh inconclusive
c1ccc2nc(N3CCCC3)c(N3CCCC3)nc2c1	none
Cc1cc(C)cc(NC(=O)C(=O)NCC(c2cccnc2)N2CCc3ccccc32)c1 (stereo not given)	none (no result: PLK1 PBD block, Sfp PPTase inh)
CCNC(=S)N(CCc1c(C)[nH]c2ccccc12)Cc1cc(OC)c(OC)c(OC)c1	BAZ2B inh 50µM, G9a block 89µM, JMJD2A Tudor inconclusive
COc1ccc(-n2c(-c3cc(-c4ccccc4)sc3N)n[nH]c2=S)cc1	none
CCN1C(=O)[C@H]2[C@@H](c3ccc(-c4ccccc4)c(OC)c3)N[C@@](CC(C)C)(C(=O)OC)[C@H]2C1=O	none (no result: BAZ2B inh, G9a block, Sfp PPTase inh)
COC(=O)CCNC(=O)Cc1ccc(S(=O)(=O)N2CCCCC2)s1	G9a block 50.1µM (no result: Sfp PPTase inh)
CN(C)c1cccc(C(=O)N/N=C/c2ccccc2F)c1	none
CC(C)c1ccc(OCC(=O)NNC(=S)NC(=O)c2ccco2)c(Br)c1	PLK1 PBD block inconclusive, JMJD2A Tudor inconclusive
COCCNC(=O)/C(C#N)=C/c1ccc(-c2ccc(OC)cc2[N+](=O)[O-])o1	none
COc1ccc(-c2cc(C(C)=O)c(C)n2CCC(=O)Nc2ccc(C)cc2Cl)cc1	none (no result: PLK1 PBD block, Sfp PPTase inh)
COc1c(O)cccc1[C@@H](O)C1CCN(CCc2ccc(F)cc2)CC1	none (no result: BAZ2B inh, PLK1 PBD block, G9a block, Sfp PPTase inh)
COC(=O)CN=Cc1c(C)[nH]n(-c2ccccc2)c1=O	G9a block inconclusive
C=CCSC1=N/C(=C\C=C\c2ccco2)C(=O)S1	HP1b chromo inh 40µM, BAZ2B inh 10µM, PLK1 PBD block inconclusive, G9a block 7.1µM, JMJD2A Tudor 45µM, Sfp PPTase inh 56µM
CN(C)c1ccc(NC(=O)Cn2c(SCc3ccccc3F)nc3cccnc32)cc1	G9a block 3.2µM (no result: PLK1 PBD block, Sfp PPTase inh)
CN1CCN(CCCN2c3ccccc3Sc3ccccc32)CC1	G9a block 28.2µM (no result: HP1b chromo inh, BAZ2B inh, PLK1 PBD block, JMJD2A Tudor)
CC1(C)CC(=O)C=C(OC(=O)c2ccc(Cl)cc2)C1	PLK1 PBD block 11.9µM
Cc1cc(Nc2cccc(C)c2C)n2cnnc2n1	G9a block inconclusive (no result: PLK1 PBD block, Sfp PPTase inh)
Cc1nc(NS(=O)(=O)c2cccs2)c2c3c(sc2n1)CCC3	BAZ2B inh inconclusive, G9a block 79.4µM
COc1cccc(CNc2ccc3[nH]c(=O)[nH]c3c2)c1OCc1ccccc1F	HP1b chromo inh 32µM, BAZ2B inh 28µM, G9a block 45µM, JMJD2A Tudor 45µM
O=S(=O)(c1ccccc1)c1nc(-c2ccco2)oc1NCc1ccccc1	G9a block 35.5µM
COc1ccccc1CNC(c1ccccc1)c1ccccc1	none
COc1ccc(N2CCN(C(CNC(C)=O)c3ccco3)CC2)cc1 (stereo not given)	G9a block inconclusive
N#CCSC1=Nc2ccccc2C2=NC(CCC(=O)N3CCN(c4ccccc4)CC3)C(=O)N12 (stereo not given)	BAZ2B inh inconclusive, PLK1 PBD block inconclusive, G9a block 45µM, Sfp PPTase inh inconclusive
O=C(CN1CCCCCC1)N/N=C/c1cccs1	BAZ2B inh 79µM, JMJD2A Tudor 3.2µM
Cc1ccc2cccnc2c1N	BAZ2B inh inconclusive, JMJD2A Tudor 22µM
CCCCCCN1CC(O)=C(c2ccccc2)C1=N	none
COc1ccc(C(=O)N2CCC(c3ccncc3)CC2)cc1OC	none (no result: PLK1 PBD block, Sfp PPTase inh)
COC(=O)c1cc(OC)c(OC)cc1NC(=O)c1ccc2c(c1)CCN2S(=O)(=O)c1ccccc1	none (no result: PLK1 PBD block, Sfp PPTase inh)
Cc1sc(N)nc1-c1ccc2c(c1)OCCO2	PLK1 PBD block inconclusive, G9a block 35µM, Sfp PPTase inh 79µM
CC(=O)Oc1ccc(/C=N/NS(=O)(=O)c2ccc(C)cc2)c(OC(C)=O)c1	G9a block 40µM
CCOC(=O)N1CCN(C/C(Cl)=C/c2ccccc2)CC1	HP1b chromo inh 50.1µM, BAZ2B inh inconclusive, JMJD2A Tudor 1.78µM, Sfp PPTase inh inconclusive (no result: G9a block)
CCOC(=O)c1ccc(-n2c(N)c(C(=O)OC)c3nc4ccccc4nc32)cc1	none (no result: PLK1 PBD block, Sfp PPTase inh)
CN1CCN(NS(=O)(=O)c2ccc(Cl)s2)CC1	PLK1 PBD block 8.4µM, G9a block 1.6µM
O=C1Nc2ccccc2/C1=C/c1ccccc1F	BAZ2B inh inconclusive, PLK1 PBD block 30µM, JMJD2A Tudor inconclusive
COc1c(OC(C)=O)ccc(/C=C/c2ccc3cccc(OC)c3n2)c1[N+](=O)[O-]	HP1b chromo inh inconclusive, BAZ2B inh inconclusive, G9a block inconclusive, JMJD2A Tudor inconclusive
CC(=O)N1CCN(S(=O)(=O)c2cccc(C(=O)Nc3ccc(OC(F)F)cc3)c2)CC1	none
Oc1ccc(/C=N/n2c(COc3ccccc3)n[nH]c2=S)cc1O	HP1b chromo inh inconclusive, BAZ2B inh inconclusive, PLK1 PBD block 21µM, G9a block 10µM, JMJD2A Tudor 3.2µM, Sfp PPTase inh 56µM
CCCOc1ccc(C(=O)CCNC(Cc2c[nH]c3ccccc23)C(=O)O)cc1 (stereo not given)	PLK1 PBD block 5.3µM, G9a block 7.9µM, Sfp PPTase inh inconclusive
NC(=O)C1=C(c2ccccc2)c2ccccc2C1=O	PLK1 PBD block 4.23µM (no result: BAZ2B inh, G9a block, Sfp PPTase inh)
Cc1[nH]c2ccccc2c1N=Nc1c(C)n(C)n(-c2ccccc2)c1=O	BAZ2B inh inconclusive, G9a block 39.8µM
